Bioassay records: PubChem, National Center for Advancing Translational Sciences (NCATS)
LT uptake inh: blocks cellular internalization of anthrax lethal toxin | AID 912 | Potency, µM (titrated, usually from 40 µM), for the others: top-dose activity change, negative = inhibition, actives largely listed as inhibitors | 70,000 tested, 0.67% active | Cells, anthrax lethal toxin internalization, FRET ratio (460/530); further: on the % scale 0 is the no-effect control and ±100 the full control effect; nearly all actives have a fitted effect of over 50% in size
AmpC det inh: AmpC beta-lactamase inhibition, detergent assay; AID 584; 71,000 tested, 0.09% active; Potency, µM (doses to about 28.7 µM), without a hit: at the top dose activity change, negative = inhibition; purified AmpC, nitrocefin hydrolysis with detergent; P00811; active means well fitted curve in the direction sought with a large enough effect; inconclusive means small, poorly fitted or top-dose-only effect; further: on the % scale 0 is the no-effect control and ±100 the full control effect
Target sequence (P00811 whole entry, looked up): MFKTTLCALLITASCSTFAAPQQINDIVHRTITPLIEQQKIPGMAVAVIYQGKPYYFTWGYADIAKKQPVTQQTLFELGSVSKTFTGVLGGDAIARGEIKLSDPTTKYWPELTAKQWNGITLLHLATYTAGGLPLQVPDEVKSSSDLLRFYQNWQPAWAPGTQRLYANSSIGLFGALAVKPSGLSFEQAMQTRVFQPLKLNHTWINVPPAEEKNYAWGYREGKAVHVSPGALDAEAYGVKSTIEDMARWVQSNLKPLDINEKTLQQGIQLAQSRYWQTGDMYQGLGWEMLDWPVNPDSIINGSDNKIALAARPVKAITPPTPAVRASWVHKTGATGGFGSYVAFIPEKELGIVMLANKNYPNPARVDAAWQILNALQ
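E. coli AmpC (5.3 nM) in 20 mM phosphate pH 7.0 with 0.01% Triton X-100, preincubated 15 min RT with compound; nitrocefin (2 uL of 800 uM stock) hydrolysis followed by 480 nm absorbance every 20 s over 4 min.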
Prx2 Sm inh: blocks S. mansoni peroxiredoxin 2 enzymatic activity; Potency, µM; S. mansoni Prx2 activity coupled to TGR/GSH (TGR is thioredoxin glutathione reductase), NADPH fluorescence loss, qHTS; 65,000 tested, 0.07% active; AID 448
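Prx2 inhibition was measured as reduced NADPH consumption when electrons flowed from NADPH through TGR and glutathione to Prx2 and H2O2. Plates were read kinetically over 8 min; enzyme reagents were held at 4 deg C during dispensing.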
AmpC nodet inh: blocks E. coli AmpC beta-lactamase in absence of detergent. 71,000 tested, 1.8% active. P00811. AmpC nitrocefin hydrolysis, absorbance 480 nm, no detergent. Potency, µM (series often up to 28.7 µM), for the others: top-dose activity change, negative = inhibition. AID 585; further: % of control where 0% means no effect
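AmpC in 20 mM phosphate buffer pH 7.0 was preincubated 15 min at room temperature with compounds. Nitrocefin (800 uM stock) was then added and hydrolysis followed at 480 nm every 20 s for 4 min.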
Numbers without * were called inactive; i = inactive; ? = inconclusive; · = no result shown; ! = a repeat was not active; [ ] = dose if it differs, or a comment. Compounds with a hit are over-represented: about 2.6% of the library has one in this group of screens. Unless noted, the call rests on the fitted dose curve. Potency means the concentration at half of the fitted maximal effect.

SMILES	LT uptake inh	AmpC det inh	Prx2 Sm inh	AmpC nodet inh
O=S(=O)(O)/C(=C\c1ccccc1)c1ccccc1 (tested in a mixture with another compound)	1.2%[8 µM]	-4.3%[5.75 µM]	>57	9.3%[5.75 µM]
CCCN1C(=O)c2cc(C(=O)NC3CCCC3)ccc2C1O (configuration not stated)	-10.4%	12.7%	>57	3.98µM*[single pt active]
COc1ccc(-c2coc3ccc(O[C@@H]4O[C@@H](COC(C)=O)[C@@H](OC(C)=O)[C@@H](OC(C)=O)[C@H]4OC(C)=O)cc3c2=O)cc1	?	-3.3%	>57	67.1%
CCOc1ccc(C2CC(c3cccc(C)c3)n3nc(N)nc3N2)cc1 (configuration not stated)	6.9%	10.2%	>57	30.6%
COc1cc([C@@H](O)CN)ccc1O	4.6%	-4.6%	>57	-3.1%
CCOC(=O)c1c(NC(=O)Cc2cccs2)sc2c1CCCC2	12.6µM*	-6.3%	>57	?
COc1ccc(C2CC(=O)N3CN(c4ccc(C)c(Cl)c4)CSC3=C2C#N)cc1 (configuration not stated)	-16.3%	7.5%	·	2.51µM*[single pt active]
C[C@@H]1[C@H]2C=C[C@@H]1[C@@H](c1c3ccc(=O)c(O)c-3oc3c(O)c(O)ccc13)[C@@H]2C(=O)O	?	2µM*	>57	2.51µM*
CC1(C)S[C@@H]2[C@H](NC(=O)[C@H](C(=O)O)c3ccsc3)C(=O)N2[C@H]1C(=O)O	0.1%[3.58 µM]	5.01µM*	>57	3.98µM*
COc1ccc(Br)cc1CNC(=O)C1CCCN(S(C)(=O)=O)C1 (configuration not stated)	10µM*	-2.2%	>57	-10.0%
CCCOc1nc(N)c(C#N)c(-c2ccccc2F)c1C#N	7.94µM*	-2.6%	>57	0.0%
O=C(COC(=O)Cc1ccc(S(=O)(=O)N2CCOCC2)s1)NCc1ccccc1	-3.1%	-2.6%	>57	14.3%
COc1cccc(-c2ccc3ncnc(NCc4ccccc4)c3c2)c1	?	3.9%	>57	-12.1%
CC(O)Cc1nsc(NC(=O)c2cccs2)n1 (configuration not stated)	-8.2%	12.9%	>57	3.98µM*[single pt active]
COc1ccc(N(CC(=O)N2CC=C(c3ccccc3)CC2)S(=O)(=O)c2c(C)noc2C)cc1	?	13.4%	>57	3.98µM*[single pt active]
COc1cc(C2CC(=O)N3CN(c4ccccc4C)CSC3=C2C#N)cc(OC)c1OC (configuration not stated)	?	-5.6%	>57	48.1%
CC1=C(C(=O)OC(C)C)C(c2ccccn2)n2ncnc2N1 (configuration not stated)	13.8%	14.3%	>57	3.98µM*[single pt active]
COc1ccc(C2=NOC(C(=O)Nc3ccc(C)cc3)C2)cc1OC (configuration not stated)	3.2%	-2.6%	>57	48.5%
CC(C)CNc1oc(-c2ccc(F)cc2)nc1C#N	?	5.5%	>57	3.98µM*[single pt active]
c1ccc(CC2CCN(c3nc4ccccc4n4nnnc34)CC2)cc1	-7.6%	12.0%	>57	12.6µM*
CC(=O)c1cc2c(cc1NC(=O)CN1CCN(C(=O)c3ccco3)CC1)OCO2	-6.2%	10.9%	>57	3.98µM*[single pt active]
CCN1CCN(C(=O)N[C@H](C(=O)N[C@@H]2C(=O)N3[C@@H]2SC(C)(C)[C@@H]3C(=O)O)c2ccccc2)C(=O)C1=O	-0.8%[3.58 µM]	?	>57	?
CS(=O)(=O)c1sc2nc(-c3cccs3)cc(-c3ccccc3)c2c1N	?	-3.7%	>57	10µM*[single pt active]
O=C(Cn1cnnn1)OCC(=O)c1ccc(Cl)s1	-5.9%	7.6%	>57	12.6µM*
CO/N=C(\C(=O)N[C@@H]1C(=O)N2C(C(=O)O)=C(COC(C)=O)CS[C@@H]12)c1csc(N)n1	3.1%[3.58 µM]	1.26µM*	>57	1.26µM*!
SMILES	LT uptake inh	AmpC det inh	Prx2 Sm inh	AmpC nodet inh
O=C(O)[C@@H]1[C@@H](C(=O)NCc2cccnc2)[C@@H]2C=C[C@@H]1O2	?	-1.9%[5.75 µM]	>57	13.6%[5.75 µM]
C[C@@]12CC[C@H]3[C@H](CCC4=CC(=O)CC[C@H]43)[C@H]1CC[C@H]2OC1(O)C(=O)c2ccccc2C1=O	-2.5%[8 µM]	-6.9%[5.75 µM]	i	7.6%[5.75 µM]
CCC(C)NC(=O)CS(=O)Cc1nc(-c2ccccc2C)oc1C (configuration not stated)	-11.4%	11.2%	>57	3.98µM*[single pt active]
COCc1nnc(NS(=O)(=O)c2ccc(C)cc2)s1	-5.6%	14.7%	>57	-9.8%
CCOC(=O)C1CCCN(c2c(NCc3ccco3)c(=O)c2=O)C1 (configuration not stated)	3.4%	13.7%	>57	3.98µM*[single pt active]
CCOC(=O)N1CCN(c2c(NCCN(C)Cc3ccccc3)c(=O)c2=O)CC1	-7.4%	9.8%	>57	3.98µM*[single pt active]
Cc1cccc(OCC(=O)NCc2ccncc2)c1C	-5.1%	11.4%	>57	3.16µM*[single pt active]
COc1ccc(S(=O)(=O)N(CCCN2CCCC2=O)Cc2cc3cc(C)c(C)cc3[nH]c2=O)cc1	16.1%	-2.4%	58.2*	155.8%
O=C(Cn1nc(Cc2cccnc2)c2ccccc2c1=O)N1CCC2(CC1)OCCO2	11.3%	0.7%	>57	-5.5%
O=C(NCCCN1CCOCC1)c1c(O)c2ccccc2[nH]c1=O	3.1%	-3.0%	>57	23.9%
O=C(Cn1ncc2c(=O)oc3ccccc3c21)N1CCN(C(=O)c2ccco2)CC1	-4.2%	-1.8%	?	4.7%
COc1cc2c(=O)n(-c3ccc(C)cc3)c(=O)n(CC(=O)c3ccc4c(c3)OCO4)c2cc1OC	5.2%	-4.5%	>57	119.2%
CCCc1ccc(OCc2ccc(C(=O)N3CCN(c4ccccn4)CC3)o2)c(OC)c1	12.6µM*	-5.2%	>57	125.1%
C[C@@H](O)[C@H]1C(=O)N2C(C(=O)O)=C(S[C@@H]3CN[C@H](C(=O)N(C)C)C3)[C@H](C)[C@H]12	0.501µM*	-1.3%[12.8 µM]	>57	26.8%[12.8 µM]
CCC=O	·	7.4%	·	-2.6%
CCCCN1C(=O)c2ccccc2C1C(=O)NC1CCCC1 (configuration not stated)	3.7%	-1.6%	>57	-1.3%
O=C(NCCN1CCOCC1)c1ccc(CS(=O)(=O)c2ccc(Br)cc2)o1	-2.7%	-0.9%	>57	30.8%
COc1ccccc1N(C(C)=O)C1SC(=O)N(c2ccccc2)C1=O (configuration not stated)	8.9%	-2.3%	>57	12.6%
CCN1CCN(c2cc(C)c3cc(NC(=O)c4ccc5c(c4)OCO5)ccc3n2)CC1	10µM*	10.6%	>57	60.4%
CN1CCC(=C2c3ccccc3C=Cc3ccccc32)CC1	7.94µM*	-1.9%	>57	71.3%
O=S(c1ccccc1)c1ccc2nnnn2n1 (configuration not stated)	·	-1.1%	>57	-1.4%
Cc1ccc(CCNC(=O)C2CCCN(S(=O)(=O)c3cnc[nH]3)C2)cc1 (configuration not stated)	-1.0%	5.1%	>57	2.2%
COC(=O)c1ccccc1NC(=O)Nc1nnc(N2CCCCC2C)s1 (configuration not stated)	1.26µM*	11.6%	>57	3.98µM*[single pt active]
CCCOc1ccc(Cc2nn3c(=O)/c(=C/c4ccco4)sc3nc2=O)cc1	-1.2%	-2.3%	>57	10µM*[single pt active]
CC(C)[C@@H]1OC(=O)C=CC=CC=CC=CC=CC[C@@H](O)[C@H](C)[C@@H](O)C[C@H](O)C[C@H](O)C[C@H](O)C[C@H](O)C[C@H](O)C[C@H](O)C=C[C@@H]1C	-0.4%[8 µM]	-3.9%[5.75 µM]	>57	39.0%[5.75 µM]
SMILES	LT uptake inh	AmpC det inh	Prx2 Sm inh	AmpC nodet inh
O=c1[nH]c2cc3c(cc2cc1C(c1nnnn1C1CCCC1)N1CCCc2ccccc21)OCCO3 (configuration not stated)	7.94µM*	-3.2%	>57	-3.1%
Cn1c(Cn2c(=O)sc3ccccc32)nnc1SCC(=O)N1CCOCC1	-1.6%	13.0%	>57	3.98µM*[single pt active]
C[N+]1(C)CCO[C@@](O)(c2ccc(-c3ccc([C@]4(O)C[N+](C)(C)CCO4)cc3)cc2)C1	0.2%	-5.2%	>57	-6.1%
Clc1cccc(N2CCN(Cc3nc(-c4ccccc4)no3)CC2)c1	?	13.0%	>57	3.98µM*[single pt active]
N#C/C(=C(\O)C(=O)O)c1ccc(-c2cccc3ccccc23)cc1	?	-0.7%[5.75 µM]	>57	-13.1%[5.75 µM]
C[C@@H]1O[C@H]1P(=O)(O)O	8.2%	18.0%	>57	1.4%
C=CC(=O)CC	-3.8%	9.3%	·	3.2%
COc1cc(OC)c(C2CC(=O)N3CN(c4ccccc4C)CSC3=C2C#N)cc1OC (configuration not stated)	·	-10.9%	>57	13.7%
